Test [1] in a line: Nuclear factor erythroid 2-related factor 2/antioxidant responsive element (Nrf2/ARE) small molecule agonists: qHTS cell viability counter screen in human keratinocytes (AID 1919968; active = well fitted curve in the direction sought with a large enough effect in the repeat runs; an effect the other way counts as inactive or inconclusive; note: nearly all actives have a fitted effect of over 55% in size; note: potency is the fitted concentration of half-maximal effect). The essentials:
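Cytotoxicity was multiplexed with the Nrf2/ARE luciferase assay in the same wells. Stably transfected HaCaT keratinocytes were treated with test compounds for 23 h at 37 C. Cell viability was then measured by CellTiter-Fluor fluorescence.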

The nature of test [2]: Nuclear factor erythroid 2-related factor 2/antioxidant responsive element (Nrf2/ARE) small molecule agonists: luciferase reporter gene qHTS assay in human keratinocytes (AID 1919969). Note: nearly all actives have a fitted effect of over 35% in size. Note: potency is the fitted concentration of half-maximal effect. On the technique in general: A reporter such as luciferase makes a cellular process visible.
Test [3] deals with Gonadotropin-releasing hormone receptor (Homo sapiens) (UniProt P30968). The test is described as follows: Human gonadotropin-releasing hormone receptor (GnRHR) small molecule agonists, calcium flux assay in GnRHR-HEK293 cells (AID 1920063). Note: nearly all actives have a fitted effect of over 35% in size. The essentials: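 Agonist activity was measured as intracellular calcium flux in HEK293 cells engineered to stably express human GnRHR. After dye loading for 1 hour at 37 C, compounds in DMSO were added and fluorescence was followed for 3 minutes.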

The target in test [4] is KiSS-1 receptor (Homo sapiens) (UniProt Q969F8). Nature of the test: Human kisspeptin (KISS1R) small molecule agonists, calcium flux assay in KISS1R-HEK293 cells (AID 1920064; active = well fitted curve in the direction sought with a large enough effect in the repeat runs; an effect the other way counts as inactive or inconclusive). The essentials: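 Agonist activity is monitored as intracellular calcium rise in engineered HEK293 cells carrying human KISS1R. Cells are dye-loaded for 1 h at 37 C before compound addition, and fluorescence is recorded for 3 min.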
On the technique in general: A change in cytosolic calcium serves as a functional read-out for many receptors and channels.

Test [5] is described as follows: G protein-coupled receptor (GPCR) small molecule agonists, calcium flux assay: HEK293 wild type cell line counter screen (AID 1920065). The gist of the method:
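Seed cells, incubate 18 h (37 C, 5% CO2); add calcium dye, 1 h at 37 C; pin-transfer compounds, ATP control or DMSO; read fluorescence 480/540 nm each second for 3 min.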

A short description of test [6]: p53 small molecule agonists, cell-based qHTS assay with human liver microsomes (AID 1963577). The gist of the method:
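Cells carrying a p53-responsive bla reporter were rested 5 h (37 C, 5% CO2) before compound transfer. Human liver microsomes plus NADPH, 0.5 mg/mL final apiece, supplied metabolism during the 16 h 37 C exposure.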
(In qHTS, concentration-response curves come from the screen itself.)

A short description of test [7]: p53 small molecule agonists, cell-based qHTS assay with rat liver microsomes (AID 1963578). The gist of the method: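 Fluorescence from a beta-lactamase reporter under a p53 response element was measured after cells had been incubated 16 h at 37 C with test compound and rat liver microsomes plus NADPH (0.5 mg/mL final each).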
A short description of test [8]: p53 small molecule agonists, cell-based qHTS assay with human liver microsomes: qHTS cell viability counter screen (AID 1963579). Note: nearly all actives have a fitted effect of over 45% in size. The gist of the method: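 Seed p53RE-bla cells at 4,000 per well; incubate 5 h at 37 C; add compound, human liver microsomes and NADPH; incubate 16 h at 37 C; add CellTiter-Glo; after 30 min at room temperature, read luminescence.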
Test [9] is described as follows: p53 small molecule agonists, cell-based qHTS assay with rat liver microsomes: qHTS cell viability counter screen (AID 1963580). Note: nearly all actives have a fitted effect of over 45% in size. The gist of the method:
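Luminescent ATP readout (CellTiter-Glo, 30 min at room temperature) reports viability of p53RE-bla HCT-116 cells after 16 h at 37 C with test compounds under metabolic activation by rat liver microsomes and NADPH at 0.5 mg/mL final each.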

Test [10] in a line: p53 small molecule agonists, cell-based qHTS assay: qHTS cell viability counter screen (AID 1963581). Note: nearly all actives have a fitted effect of over 45% in size. Note: potency is the fitted concentration of half-maximal effect. The essentials:
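Viability was counter-screened in parallel with the p53 agonist reporter by measuring intracellular ATP luminescence in the same HCT-116 p53RE-bla wells after 16 h compound treatment at 37 C.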

A short description of test [11]: p53 small molecule agonists, cell-based qHTS assay (AID 1963582; active = well fitted activation curve with a large enough effect in the signal ratio in the repeat runs, not every such curve was filed as active; the % refers to the signal ratio). The essentials: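 Cells carrying a p53-responsive bla reporter are treated with test compounds for 16 h at 37 C; beta-lactamase activity is then detected with LiveBLAzer B/G FRET substrate after 2 h at room temperature.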
In test [12] the target is 5-hydroxytryptamine receptor 2A (Homo sapiens) (UniProt P28223). The test is described as follows: 5-hydroxytryptamine receptor 2A (HTR2A) small molecule agonists, cell-based qHTS assay (AID 1963587). Note: nearly all actives have a fitted effect of over 30% in size. The gist of the method:
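HTR2A-CHO cells, plated 18 h at 37 C/5% CO2, dye-loaded 1 h at 37 C; compounds in DMSO added by pin tool (agonist mode). Intracellular calcium flux read as kinetic fluorescence on FDSS over 2 min at 1 s intervals.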

Test [13] has as its target Muscarinic acetylcholine receptor M1 (Homo sapiens) (UniProt P11229). The test is described as follows: Cholinergic receptor muscarinic 1 (CHRM1) small molecule antagonists, cell-based qHTS assay (AID 1963588). Note: nearly all actives have a fitted effect of over 40% in size. Note: potency is the fitted concentration of half-maximal effect. The gist of the method: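 Compounds were tested at 15 concentrations in three independent runs. Dye-loaded CHRM1-CHO cells were exposed 5 min at room temperature before stimulation by acetylcholine added at 50nM. Intracellular calcium was read kinetically on FDSS for 3 min.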

The target is the same in test [14]. Nature of the test: Cholinergic receptor muscarinic 1 (CHRM1) small molecule agonists, cell-based qHTS assay (AID 1963589). Note: nearly all actives have a fitted effect of over 35% in size. The essentials: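 Cells were plated and incubated 18 h at 37 C/5% CO2, loaded with calcium dye for 1 h at 37 C, then treated with compounds in DMSO. Fluorescence was recorded kinetically at 1 sec intervals.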
The nature of test [15]: cAMP Responsive Elements (CRE) small molecule agonists, cell-based qHTS assay (AID 1963590). The gist of the method: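 Cells carrying a CRE-driven beta-lactamase reporter (HEK 293T) are seeded, incubated overnight (18 h), and treated with test compounds for 3 h at 37 C; reporter activity is then detected with a FRET substrate after 2 h at room temperature.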
Test [16] is described as follows: cAMP Responsive Elements (CRE) small molecule antagonists, cell-based qHTS assay (AID 1963591; active = well fitted inhibition curve with a large enough effect in the signal ratio in the repeat runs, not every such curve was filed as active; the % refers to the signal ratio). The gist of the method:
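Cells (CRE-bla HEK 293T, DMEM with 10% dialyzed FBS and 25 mM HEPES) are seeded and incubated 18 h. Compounds are added with NKH477 agonist at 0.25 uM final for 3 h, then FRET substrate for 2 h.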

For test [17], the target named is Beta-2 adrenergic receptor (Homo sapiens) (UniProt P07550). The test is described as follows: Adrenergic beta2 receptor (ADRB2) small molecule agonists, cell-based qHTS assay (AID 1963593).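 Note: CHO cells stably overexpressing human ADRB2.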 The gist of the method: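 CHO cells stably over-expressing ADRB2 were plated overnight at 37C, then dosed with compounds plus a stimulation mix containing 100uM IBMX and 25uM Ro-20-1724 for 0.5hr at room temperature. cAMP was measured by HTRF competition, 1hr.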

Test [18] deals with D(2) dopamine receptor (Homo sapiens) (UniProt P14416). Nature of the test: Dopamine D2 receptor (DRD2) small molecule agonists, cell-based qHTS assay (AID 1963594). Note: nearly all actives have a fitted effect of over 35% in size. The essentials: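 HEK293 cells stably expressing DRD2 were cultured 24 h at 37 C, then given Ro20-1724 (0.1 mM final) and compounds for 10 min at room temperature. NKH477 (200nM) was then added for 30 min. cAMP was read by HTRF.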

Test [19] has the same target. Nature of the test: Dopamine D2 receptor (DRD2) small molecule antagonists, cell-based qHTS assay (AID 1963595; active = well fitted inhibition curve with a large enough effect in the signal ratio in the repeat runs, with a control signal flat; the % refers to the signal ratio; note: potency is the fitted concentration of half-maximal effect). The essentials:
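Antagonist mode in DRD2-HEK293 cells: after compound addition with 0.1 mM Ro20-1724, cells received quinpirole (12 nM) and NKH477 (200 nM) for 30 min at room temperature; HTRF cAMP read after 1 h detection.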

The target of test [20] is Beta-2 adrenergic receptor (Homo sapiens) (UniProt P07550). The test is described as follows: Adrenergic beta2 receptor (ADRB2) small molecule antagonists, cell-based qHTS assay (AID 1963592). Note: series mostly up to about 92 µM; nearly all actives have a fitted effect of over 50% in size. The essentials: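 Assay format: CHO-ADRB2 cells, 18-20hr seeding at 37C/5% CO2, then compound plus 1nM isoproterenol agonist mix for 0.5hr RT. Homogeneous time-resolved fluorescence cAMP detection after 1hr, expressed as 665/615 nm ratio.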

The structures appear in SMILES notation. Results filed as inconclusive are left out. Active and inactive are the calls of the source. Unless noted, calls come from the whole dose curve.

Chain of KiSS-1 receptor (Homo sapiens) (Q969F8 whole entry, looked up): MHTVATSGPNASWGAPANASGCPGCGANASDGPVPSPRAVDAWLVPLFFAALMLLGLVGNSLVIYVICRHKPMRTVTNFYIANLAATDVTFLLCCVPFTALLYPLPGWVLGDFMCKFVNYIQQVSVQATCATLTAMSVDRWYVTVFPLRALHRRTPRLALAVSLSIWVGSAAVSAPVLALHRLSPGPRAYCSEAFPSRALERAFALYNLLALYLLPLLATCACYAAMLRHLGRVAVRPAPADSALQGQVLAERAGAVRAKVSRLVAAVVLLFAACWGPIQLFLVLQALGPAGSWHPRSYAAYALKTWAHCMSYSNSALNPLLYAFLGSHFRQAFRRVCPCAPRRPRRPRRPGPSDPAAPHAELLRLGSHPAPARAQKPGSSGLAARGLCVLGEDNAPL
Chain of D(2) dopamine receptor (Homo sapiens) (P14416 whole entry, looked up): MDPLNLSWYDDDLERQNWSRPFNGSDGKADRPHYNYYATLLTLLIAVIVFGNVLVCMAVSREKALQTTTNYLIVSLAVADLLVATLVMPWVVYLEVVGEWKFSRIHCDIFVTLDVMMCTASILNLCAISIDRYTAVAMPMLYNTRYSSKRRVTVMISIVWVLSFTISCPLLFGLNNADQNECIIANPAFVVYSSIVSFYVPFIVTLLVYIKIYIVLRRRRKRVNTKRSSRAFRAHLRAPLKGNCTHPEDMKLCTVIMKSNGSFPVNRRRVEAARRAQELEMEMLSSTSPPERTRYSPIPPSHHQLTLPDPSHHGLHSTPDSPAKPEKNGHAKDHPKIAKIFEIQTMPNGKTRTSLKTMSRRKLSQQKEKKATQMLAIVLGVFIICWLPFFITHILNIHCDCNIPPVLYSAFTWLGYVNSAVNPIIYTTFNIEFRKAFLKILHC
Chain of Gonadotropin-releasing hormone receptor (Homo sapiens) (P30968 whole entry, looked up): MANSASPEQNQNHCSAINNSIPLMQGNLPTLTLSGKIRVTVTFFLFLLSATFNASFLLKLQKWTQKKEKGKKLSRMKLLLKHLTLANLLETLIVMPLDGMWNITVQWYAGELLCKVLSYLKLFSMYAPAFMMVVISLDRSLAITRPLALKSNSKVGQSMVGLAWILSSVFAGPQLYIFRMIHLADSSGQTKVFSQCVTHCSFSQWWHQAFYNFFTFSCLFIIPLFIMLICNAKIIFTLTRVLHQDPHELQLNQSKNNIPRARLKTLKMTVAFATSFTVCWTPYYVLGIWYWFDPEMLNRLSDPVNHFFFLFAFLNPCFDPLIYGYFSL
Chain of Muscarinic acetylcholine receptor M1 (Homo sapiens) (P11229 whole entry, looked up): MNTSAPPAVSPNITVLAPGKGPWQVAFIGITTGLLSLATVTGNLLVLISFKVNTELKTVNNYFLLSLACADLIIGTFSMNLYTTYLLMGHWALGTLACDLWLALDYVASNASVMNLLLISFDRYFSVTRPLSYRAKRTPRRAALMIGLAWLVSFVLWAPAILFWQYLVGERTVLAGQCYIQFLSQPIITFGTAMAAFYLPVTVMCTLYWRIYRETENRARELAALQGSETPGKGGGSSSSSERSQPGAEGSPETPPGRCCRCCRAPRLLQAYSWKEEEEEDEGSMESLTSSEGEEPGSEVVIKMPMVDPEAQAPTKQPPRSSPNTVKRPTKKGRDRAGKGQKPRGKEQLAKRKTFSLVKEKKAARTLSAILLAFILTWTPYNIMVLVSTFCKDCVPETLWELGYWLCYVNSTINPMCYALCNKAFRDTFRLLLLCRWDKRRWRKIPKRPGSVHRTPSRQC
Chain of Beta-2 adrenergic receptor (Homo sapiens) (P07550 whole entry, looked up): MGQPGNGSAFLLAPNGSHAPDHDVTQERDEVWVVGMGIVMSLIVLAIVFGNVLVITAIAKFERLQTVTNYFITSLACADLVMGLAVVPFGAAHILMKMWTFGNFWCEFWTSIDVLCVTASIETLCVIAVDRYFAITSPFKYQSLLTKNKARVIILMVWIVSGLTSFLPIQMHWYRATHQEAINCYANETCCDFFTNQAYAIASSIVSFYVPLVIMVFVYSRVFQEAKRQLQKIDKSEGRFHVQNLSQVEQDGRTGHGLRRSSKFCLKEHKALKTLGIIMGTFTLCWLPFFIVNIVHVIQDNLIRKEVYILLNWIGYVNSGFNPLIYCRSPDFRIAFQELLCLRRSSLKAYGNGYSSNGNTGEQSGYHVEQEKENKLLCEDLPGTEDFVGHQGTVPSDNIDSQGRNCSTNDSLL
Chain of 5-hydroxytryptamine receptor 2A (Homo sapiens) (P28223 whole entry, looked up): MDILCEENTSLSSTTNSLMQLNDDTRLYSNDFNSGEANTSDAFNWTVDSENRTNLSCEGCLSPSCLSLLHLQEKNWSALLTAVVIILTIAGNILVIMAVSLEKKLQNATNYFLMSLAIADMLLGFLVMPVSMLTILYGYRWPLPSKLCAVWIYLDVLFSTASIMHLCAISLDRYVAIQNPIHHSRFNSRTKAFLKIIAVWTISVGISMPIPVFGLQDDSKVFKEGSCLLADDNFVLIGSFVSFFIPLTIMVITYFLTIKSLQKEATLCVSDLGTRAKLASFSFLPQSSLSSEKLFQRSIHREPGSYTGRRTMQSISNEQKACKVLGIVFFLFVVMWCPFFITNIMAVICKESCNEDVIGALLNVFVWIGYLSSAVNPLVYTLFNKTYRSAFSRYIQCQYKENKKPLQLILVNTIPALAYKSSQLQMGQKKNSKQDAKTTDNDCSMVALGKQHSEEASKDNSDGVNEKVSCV

Take `O=C(OCc1ccccc1)C(=O)OCc1ccccc1`: the Potency result in test [1], in test [2], in test [3], in [6], in test [7] and in test [8] was “inactive” each time. Also, the Potency result in test [9], in test [10], in test [11], in test [12], in [13] and in [14] was “inactive” each time. Further, the Potency result in test [15], in test [16], in test [17], in [18] and in test [19] was “inactive” each time. Also, the outcome in [4] and in test [5] was inactive.

`CCCC(C(=O)OCCN(CC)CC)(c1ccccc1)c1ccccc1`: the Potency result in test [1], in test [2], in test [3], in [6], in test [7] and in test [8] was “inactive” each time. Further, the Potency entry in test [9], in test [10], in test [11], in [12], in test [13] and in [14] was “inactive” each time. The Potency result in test [18] is “inactive”. Further, the outcome in [4] and in test [5] was inactive. For the same compound, in [19], the Potency was 26.6 µM (active).

Regarding `Cc1c(C)n(CCN(C)C)c2ccc(C(=O)OCCN(C)C)cc12`, the Potency entry in test [1], in test [3], in test [6], in [7], in [8] and in test [9] was “inactive” throughout. Besides, the Potency result in test [10], in [11], in test [12], in test [14], in test [15] and in test [20] was “inactive” each time. Besides, the Potency result in test [17], in test [18] and in test [19] was “inactive” each time. For the same compound, in test [2], the Potency is 29.8 µM (active). Further, the result in test [4] and in test [5] was inactive.

With `CN(C)C(=O)Nc1ccc(Oc2ccc(Cl)cc2)cc1`, the Potency result in [1], in test [2], in [3], in [6], in test [7] and in test [8] was “inactive” in each case. Also, the Potency entry in [9], in test [10], in test [11], in [12], in [14] and in test [15] was “inactive” each time. The Potency result in test [16], in test [20], in test [18] and in test [19] was “inactive” each time. Also, the result in [4] and in test [5] was inactive.

Take `CC(=O)[C@H]1CC[C@H]2[C@@H]3C[C@H](C)C4=CC(=O)CC[C@]4(C)[C@H]3[C@@H](O)C[C@]12C`: the Potency entry in test [1], in [2], in test [3], in [6], in test [7] and in test [8] was “inactive” throughout. For the same compound, the Potency result in test [9], in test [10], in [11], in test [12], in test [13] and in [14] was “inactive” throughout. Also, the Potency result in test [20], in [17] and in [19] was “inactive” throughout. Moreover, the outcome in [4] and in test [5] was inactive.

For the compound `O=P(O)(O)OCC(O)CO` (stereo not drawn), the Potency entry in [1], in test [2], in test [3], in test [6], in [7] and in test [8] was “inactive” each time. For the same compound, the Potency entry in test [9], in test [10], in test [11], in test [12], in [14] and in test [15] was “inactive” throughout. In addition, the Potency entry in test [16], in test [20], in test [17], in [18] and in [19] was “inactive” in each case. Further, the result in test [4] and in [5] was inactive.

Take `COc1ccc(CN2CCN(C(c3ccc(F)cc3)c3ccc(F)cc3)CC2)c(OC)c1OC`: the Potency in test [1] was 21.1 µM (active); in test [10], 15.8 µM (active); in test [13] it was 2.59 µM (active). For the same compound, the Potency result in test [2], in test [3], in [6], in [7], in test [8] and in test [9] was “inactive” each time. The Potency result in test [11], in test [12], in test [14], in test [20] and in test [17] was “inactive” throughout. Besides, the result in test [4] and in test [5] was inactive.
